Only some compounds are listed: those with a hit (about 7.9% of all), similar ones and a draw of the others.
Lassa entry inh: Lassa virus entry inhibition | Lassa virus pseudotype entry inhibition, cell reporter | Potency, µM (series often up to 37.9 µM), inactives show at the highest dose activity change, negative = inhibition, usual class: inhibitors | 1.2% of 300,000 active | AID 540256; calls by dose curve; tested in HEK293 cells; note: potency is the fitted concentration of half-maximal effect; nearly all actives have a fitted effect of over 50% in size
FMDV antiviral: blocks foot and mouth disease virus; Potency, µM (titrated, usually from 57.9 µM), for the others: top-dose activity change, negative = inhibition, usual class: inhibitors; 1.2% of 410,000 active; FMDV antiviral cell-based qHTS; AID 1159524; calls by dose curve; tested in HEK293T cells; note: read-out not given here; potency is the fitted concentration of half-maximal effect; nearly all actives have a fitted effect of over 45% in size
HCV inh: inhibitors of hepatitis C virus infection; AID 651820; Potency, µM (top dose mostly 41.8 µM), for the others: at the top dose activity change, negative = inhibition, usual class: inhibitors; Huh7.5.1 HCVcc-Cre infection, luciferase reporter, 44 h; 3.4% of 340,000 active; active = well fitted inhibition curve with a large enough effect; inconclusive = small, poorly fitted or top-dose-only effect, or another doubt; inactive = no such curve, though single readings can be large or run the other way; note: potency is the fitted concentration of half-maximal effect
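Cells (1,000/well) were plated 4 h before compound, then infected with HCVcc-Cre virus (~0.5 moi). After 44 h further culture, infection was read as luciferase luminescence following a 15 min substrate incubation at room temperature.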
MARV entry inh: blocks Marburg virus binding to or entry into cells | 1.8% of 300,000 active | AID 540276 | Potency, µM (doses to about 37.8 µM), inactives show top-dose activity change, negative = inhibition, usual class: inhibitors | Marburg virus pseudotyped entry inhibition, cell reporter; calls by dose curve; tested in HEK293 cells; note: potency is the fitted concentration of half-maximal effect
HCMV inh: blocks human cytomegalovirus replication; HFF cells, HCMV-luciferase reporter, 72 h; stronger effect = lower value; activity change, negative = inhibition, % at 57.5 µM; 4.5% of 410,000 active; in the data active = activity change below about -60%; inconclusive = no clear call, values can overlap the other calls; inactive = above about -39%
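Human foreskin fibroblasts infected with luciferase-reporter HCMV at MOI 1 PFU/cell, compounds at two doses. Luciferase measured 72 h post infection; normalized to buffer-only basal and Salinomycin (10uM) controls.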
Active calls of the source: *; ? = inconclusive; . = no result shown; ! = not active in a repeat; [ ] = another dose, or the depositor's remark. % is set by controls: 0 for no effect and ±100 for the full control effect.

SMILES | Lassa entry inh | FMDV antiviral | HCV inh | MARV entry inh | HCMV inh
COc1ccc(N2C3=C(C(=O)CC(C)(C)C3)C(c3ccccc3OC)C3=C2CC(C)(C)CC3=O)cc1 | -2%[46.1 µM] | -4% | -18% | ? | -65*
O=C(C1=C[C@@H](c2ccc3c(c2)OCO3)C[C@@H](OCCCCO)O1)N1CCN(Cc2ccc3c(c2)OCO3)CC1 | . | -19% | 0.56µM* | . | -23
COC(=O)c1c(NC(=O)/C=C/C(=O)O)sc(Cc2ccccc2)c1C | -6% | ? | -5% | 11µM* | .
O=C(CCl)Nc1cccc2ncccc12 | ? | -14% | 13µM* | ? | -99*
CC(/C=N/NC(=O)c1ccc(Br)cc1)=C\c1ccccc1 | 0% | . | 2% | ? | -63*
CCN=C1NC(c2ccc(F)cc2)C(C(=O)OC)=C(C)N1Cc1cccc(C(F)(F)F)c1 (stereo not given) | . | . | . | . | 13
COCc1ccc(C(=O)NC2CCCc3c2cnn3-c2ccc(C)c(C)c2)o1 (stereo not given) | . | ? | ? | . | -77*
N#Cc1ccc2[nH]cc(C3c4cc(F)ccc4C=C(c4ccsc4)N3c3ccc(C#CCCO)cc3)c2c1 (stereo not given) | . | -14% | . | . | -1
O=C(COc1ccc(C(=O)c2ccc(F)cc2)cc1)NCc1ccc(F)cc1 | ? | -28% | -25% | -24% | -78*
O=C(CN1C(=O)C(c2ccc(F)cc2)=NC12CCCCCC2)Nc1ccc(F)c(Cl)c1 | 5%[46.1 µM] | ? | . | 16%[46.1 µM] | -90*
Cc1ccc(CC(=O)Nc2ccncc2)cc1 | . | ? | 13µM* | . | ?
CC(=O)NCc1ccc(S(=O)(=O)NC(C(=O)O)C(C)C)cc1 (stereo not given) | -5% | 6% | 25% | 1% | 3
CC[C@]12c3[nH]c4ccc(OC)cc4c3CCN1C(=O)C(CC(=O)NCc1cccc(C(F)(F)F)c1)C[C@@H]2C(=O)N1CCN(C(=O)c2ccco2)CC1 (stereo not given in full) | . | -25% | ? | . | 44
O=[N+]([O-])c1ccccc1-c1cc(-c2ccccc2)on1 | . | . | . | . | 57
CCCCn1c(C)cc2c(c1=O)[C@H]1O[C@](CCCC)(Cc3cc(C#N)ccc31)O2 | ? | . | . | -18%[14.2 µM] | .
COc1cccc2[nH]c3c(N4CCC5(CC4)OCCO5)ncnc3c12 | . | -10% | 0% | . | -35
COc1cc(O)c(C(=O)/C=C/c2ccc(OC)c(O)c2)c(OC)c1 | . | 21% | . | . | .
CN(C)CC(C(=O)Cc1ccccc1)c1ccccc1 (stereo not given) | -1%[46.1 µM] | 28µM* | 9% | ? | -97*
CC(=O)c1ccc(-c2cccc(-c3nc4ccccn4c3NC3CCCCC3)c2)cc1 | . | ? | 10µM* | . | -29
CC(C)c1ccc(S(=O)(=O)NCc2ccc3c(c2)CCN3C(=O)c2ccccc2)cc1 | ? | -19% | . | . | -66*
CCCN(CCC)c1nc2ccccc2n2c(C)nnc12 | 6% | -24% | 3.2µM* | ? | -21
COc1ccccc1N1CCN(CC(=O)Nc2ccc(CN3CCCCC3)cc2)CC1 | 0% | . | ? | ? | -30
COCC(=O)N1CCC2(CCN(Cc3ccccc3)CC2)CC1 | . | -17% | . | . | .
O=C(NCc1ccccc1Cl)[C@@H]1[C@@H](CO)[C@@H]2Cn3c(cccc3=O)[C@@H]2N1C(=O)C1CCC1 | . | . | . | . | 3
CCOC(=O)C1CCN(Cc2c(F)cccc2Cl)CC1 | ? | 8% | 4% | -5% | 42
SMILES | Lassa entry inh | FMDV antiviral | HCV inh | MARV entry inh | HCMV inh
COc1ccc([N+](=O)[O-])cc1NC(=O)Nc1ccc(OC)c(OC)c1 | ? | 35µM* | 2.8µM* | ? | -72*
O=C(C1CCN(Cc2cn[nH]c2-c2ccc(F)cc2F)CC1)N1CCOCC1 | 17% | 3% | 31% | 10% | 41
CC1=C(C(=O)Nc2ccc(C)cc2C)C(c2ccccc2[N+](=O)[O-])n2ncc(C(=O)Nc3ccccc3)c2N1 (stereo not given) | 0%[46.1 µM] | 18% | . | . | -21
Cc1ccc(S(=O)(=O)N(C)C)cc1NC(=S)NC12CC3CC(CC(C3)C1)C2 | -24% | -28% | ? | -32% | -37
COc1ccc(OC)c(C2=Nn3c(nnc3-c3cccc(OC(C)C)c3)SC2)c1 | ? | 6% | 10µM* | ? | -9
c1ccc2nc(N3CCCC3)c(N3CCCCC3)nc2c1 | -3% | -23% | -3% | 11% | -13
Cc1cc(N2CCN(C(=O)Oc3ccc([N+](=O)[O-])cc3)CC2)c2ccccc2n1 | . | 25µM* | . | . | ?
CC(C)CN=Cc1c(O)c([N+](=O)[O-])cc2oc3c(c12)CCCC3 | -16% | 32µM* | -11% | ? | 12
Cc1cnc(SCc2ccccn2)nc1C1CCCN(C(=O)c2cc3ccccc3oc2=O)C1 (stereo not given) | . | -28% | . | . | .
Cc1ccccc1C(=O)Nc1ccccc1N1CCN(C(=O)c2ccccc2)CC1 | ? | -17% | -15% | ? | -73*
COC(=O)C(/C=C/C(C)Cc1cc(Br)cc(OCc2ccccc2)c1OC)OCc1ccccc1 (stereo not given) | . | . | . | -15%[14.2 µM] | .
O=C(CCc1ccc(F)c(F)c1)NC1CCCN(Cc2ccc(Cl)cc2)C1 (stereo not given) | -20%[46.1 µM] | -18% | 4% | 11µM* | -8
COC(=O)C(CCSC)NC(=O)C1CCN(c2ncnc3c2nc2n3CCCCC2)CC1 (stereo not given) | 7%[46.1 µM] | 16% | . | . | -100*
CCN(CC)S(=O)(=O)c1cccc(NC(=O)CNc2cccc(S(=O)(=O)N3CCOCC3)c2)c1 | ? | ? | 0.56µM* | ? | .
COc1c(O)cc2c(=O)oc3c(OC)c(O)cc4c(=O)oc1c2c34 | . | -8% | . | . | .
COc1cccc(CNC(=O)c2c(OC)cc(=O)n3c2CCN(C(=O)C2CC=CCC2)CC3)c1 (stereo not given) | . | 2% | . | . | .
CCOC(=O)C1=C(NC(=S)NC(=O)c2ccccc2)c2ccccc2CC1(C)CC (stereo not given) | 2.1µM* | 0% | ? | 5.8µM* | ?
COc1ccc(C(=O)NCC(=O)N=Nc2c(O)n(Cc3ccccc3)c3ccccc23)cc1OC | 9% | -15% | ? | -13%[46.1 µM] | ?
CC1C(=O)N(Cc2cn(CCC3OCCCO3)nn2)CCS(=O)(=O)N1Cc1ccc(-c2ccc(F)cc2)cc1 (stereo not given) | . | ? | . | . | 3
c1csc(CNc2nc(-c3cccs3)nc3ccccc23)c1 | 3% | -29% | ? | -30%[46.1 µM] | -61*
CCn1c(=O)cc(OCC(=O)N2CCN(Cc3ccc4c(c3)OCO4)CC2)c2ccccc21 | 4% | -2% | 10% | -7% | 108
CCOC(=O)c1c(-c2ccccc2)oc2ccc(O)c(CN3CCCC3)c12 | ? | -22% | -24% | 23µM* | -62*
Cc1ccc(C(=O)NS(=O)(=O)c2ccc(C)cc2)cc1 | . | -2% | 8% | 3% | -17
CCCCC/C=C\C/C=C\C/C=C\C/C=C\CCCC(=O)O[C@@H](CO)COCCCCCCCCCCCCCCCC | . | -7%[6.7 µM] | . | . | .
CCCCCCCCCCCCCCCCCCNC(=O)OCC(COP(=O)([O-])OCC[n+]1ccsc1)OC (stereo not given) | 9% | . | . | ? | .
COc1ccc(N(C)S(=O)(=O)c2cccc(C(=O)Nc3cccc(C(=O)NC4CC4)c3)c2)cc1 | ? | -17% | 14µM* | ? | -8

Assay outcomes (PubChem)
